Growth data for 40 compounds are collected here from PubChem BioAssay (NCI).

Several values for one entry are separate records, joined by “and”; a condition that tells them apart may be missing. Equal entries are not always repeated. About 83,000 compounds went through this panel and 20% of them were active in at least one assay; those are over-represented in the sample as a whole.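 Interpretation: 100, growth as untreated; towards 0, rising growth inhibition; 0, no net growth; 0 to -100, cell death. Compounds scoring below 10 were considered active.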 Activity calls are given as the source filed them.

This test relates to MDA-MB-468 breast. Put plainly: NCI-60 one-dose screen, 48 h (100 = growth as untreated, 0 = no growth, -100 = all killed). Conditions: 10 µM unless noted.
With `COc1ccc(-c2nc3ccc(-c4nnc(SCC(=O)Nc5ccc(C(=O)/C=C/c6ccc(Cl)cc6)cc5)o4)cc3[nH]2)cc1OC`, the growth is 102% (inactive).
For `CCN(C(=O)Nc1ccccc1Cl)c1ccccc1`, the growth was 97.4% (inactive).
On to `COc1c(OCCCN2CCOCC2)ccc2c3n(c(=NC(=O)c4cnc(N)nc4)nc12)CCN3`, for which the growth was -23.5% (active).
For the compound `Cc1nc2ccccc2c(C(=O)O)c1O`, the growth is 99.9% (inactive).
For the compound `Cc1ccc(Nc2nc(N)nc(Nc3ccc4ccccc4c3)n2)cc1`, the growth was 20.2% (inactive).
For the compound `O=C(/C=C/c1ccccc1)c1cccc(OCCCOc2cccc(C(=O)/C=C/c3ccccc3)c2)c1`, the growth is 93.9% (inactive).
Take `CC(C)C(=O)Cc1cnccn1`: the growth is 119% (inactive).
Regarding `O=C(CSc1nnc(-c2ccc(Cl)cc2)n1-c1ccccc1)Nc1ccc(Cl)cc1`, the growth is 4.06% (active).
On to `C/C(Cc1ccc(Cl)cc1)=C(\c1ccc(OCCN2CCCCCC2)cc1)c1ccc(OC(=O)Cc2ccccc2)cc1`, for which the growth was 69% (inactive).
Under `COc1c(C)cnc(CSc2nc(-c3ccc(C)cc3)cn2-c2ccc(Cl)cc2)c1C` stands 114% (inactive).
`O=C(Nc1ccc(CN2CCOCC2)cc1)c1[nH]ncc1Nc1ncnc2sccc12`: the growth was -25.6% (active).
For `Cn1cnc([N+](=O)[O-])c1Sc1ncn[nH]1`, the growth was 73.5% (inactive).
Regarding `NC(=S)N/N=C1\c2ccccc2-c2c(F)c(F)c(F)c(F)c21`, the growth is 25.8% (inactive).
On to `O=C1/C(=C\c2cccn2C(=O)c2ccccc2)c2ccccc2N1c1c(Cl)cccc1Cl`, for which the growth is 46.8% (inactive).
For the compound `c1ccc(CNc2nc(Nc3ccccc3)nc3ccccc23)cc1`, the growth was 13.2% (inactive).
In the case of `N=c1c2c(=O)n3c(nc2nc2sc4ccc(Cl)cc4n12)-c1ccccc1Sc1ccccc1-3`, the growth is 24.3% (inactive).
Consider `CCCCCCNc1nc(N2CCOCC2)c2[nH]c(NCCCCCC)nc2n1`, for which the growth is -76.7% (active).
For the compound `COC(=O)[C@@H](C)CNS(=O)(=O)N(c1cc(C(F)(F)F)cc(C(F)(F)F)c1)C1CCN(Cc2ccc(F)cc2)CC1`, the growth is 23.6% (inactive).
For the compound `COc1cc(C(=O)O/N=C(\N)Cc2cccc3ccccc23)cc(OC)c1OC`, the growth was -72.1% (active).
On to `CC(=O)NC(CCc1ccc(Cl)c(Cl)c1)c1cccc(O)c(=O)c1` (stereo not given), for which the growth is -31.6% (active).
Consider `CCN(CCNc1ccc(C)c2sc3cc(Cl)ccc3c(=O)c12)CC(C)(C)O`, for which the growth was -19.3% (active).
As for `Cn1cnc2nc[nH]c2c1=S`, the growth is 107% (inactive).
Turning to `OCCN1CCN(c2cc(-c3cccc(OC(F)(F)F)c3)nc3ccc(N4CCCC4)cc23)CC1`, the growth is 16.6% (inactive).
Turning to `O=C(O)COc1ccc2c(=O)c3sc4c(=O)c5ccccc5c(=O)c4c3c(=O)c2c1`, the growth was 26.4% (inactive).
The result for `COc1ccc(C2=C(c3cccc(OC)c3)C(=O)c3ccc(C)nc3C2=O)cc1` reads -60.8% (active); that for `Cc1c2ccccc2nc2cc3c(cc12)[C@H]1CC[C@]2(C)C(=O)CC[C@H]2[C@@H]1CC3`, 91.3% (inactive).
Turning to `CN(C)c1ccc(/C=C\C(=O)c2ccccc2)cc1`, the growth is 84.8% (inactive) and 88.3% (inactive) and 83.9% (inactive).
Regarding `Cc1cc2c(c(C)c1Cl)C(=O)/C(=C/c1ccc(O)c(O)c1)O2`, the growth was 109% (inactive).
Consider `COC(=O)/C=C1\S/C(=N\NC(=O)c2cc3ccc2/C=C\c2ccc(cc2)/C=C\3)N(Cc2ccccc2)C1=O`, for which the growth is 21.1% (inactive).
Consider `COc1cc(Cl)cc(-c2nn(-c3cccc(NC(=O)c4cc(C(F)(F)F)cc(C(F)(F)F)c4)c3)cc2-c2ccncc2)c1`, for which the growth is 46.5% (inactive).
Consider `Cn1c(=O)[nH]c2ccccc2c1=O`, for which the growth was 107% (inactive).
The result for `CCN1CCN(C(=O)[C@]23CC[C@@H](C)[C@H](C)[C@@H]2C2=CC[C@@H]4[C@@]5(C)C/C(=C/c6cccnc6)C(=O)C(C)(C)[C@@H]5CC[C@@]4(C)[C@]2(C)CC3)CC1` reads 16.4% (inactive); that for `Nc1nc(N)c(N=Nc2ccc(C(=O)O)cc2)c(N)n1`, 114% (inactive).
Take `O=C(Oc1ccc2ccc(=O)oc2c1)c1ccc(Cl)cc1`: the growth is 115% (inactive).
The result for `COc1ccc(/C=C2\SC(=Nc3ccccc3)NC2=O)cc1` reads -84.8% (active).
With `Cc1cc2c(-c3nc4ccccn4c3NC3CCCCC3)c(O)c(O)cc2c(O)c1-c1c(C)cc2c(-c3nc4ccccn4c3NC3CCCCC3)c(O)c(O)cc2c1O`, the growth was 13.9% (inactive).
For the compound `C=C1C(=O)O[C@H]2[C@H]1CC/C(COC(=O)/C=C\C(=O)O)=C\CC[C@@]1(C)O[C@@H]21`, the growth was 110% (inactive).
As to `CCCn1c(=S)sc2c1nc(C)n1c(Nc3ccccc3)nnc21`, the growth was 51.5% (inactive).
Consider `COc1cc(C2=NN(c3ccc(S(N)(=O)=O)cc3)C(c3ccc(Cl)cc3)C2)cc(OC)c1OC` (stereo not given), for which the growth is 38.3% (inactive).
`O=C1CC(C(F)(F)F)=NN1C(=O)c1nn(-c2ccc(Cl)cc2)cc1O`: the growth was 116% (inactive).
